For experiment [1], the system named is Plasmodium falciparum Sir2 (PF13_0152, Sir2A). The experiment can be described thus: Plasmodium falciparum Sir2A binding compounds – biochemical, small-molecule microarray, 635 nm fluorescence, primary screen (AID 1098).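 Also: score merges spot fluorescence intensity with its signal-to-noise ratio.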 Particulars: fluorescence 635 nm, higher = more signal.
Experiment [2] can be described thus: probe aDKK1 binding to arrayed compounds – biochemical, biotinylated probe, 635/667 nm fluorescence, primary screen (AID 1099).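 Also: score merges 667nm spot fluorescence with signal to noise across triplicate slides; reference of the scale not given here.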 Conditions: small-molecule microarray, higher = more signal.
Experiment [3] can be described thus: probe aCHRDL2 binding to arrayed compounds – biochemical, biotinylated probe, 635/667 nm fluorescence, primary screen (AID 1100). Conditions: small-molecule microarray, higher = more signal.
Experiment [4] is described as follows: change in splice reporter luminescence, either direction, cell-based, HEK293, spliceosome inhibition project, primary screen (AID 1101).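 Also: HEK293 cells carrying a splicing-competent luciferase reporter gene; test concentration not given here.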 Conditions: HEK293 splicing luciferase reporter, 24 h, higher = more signal, called active from +8 up or from −8 down.
In experiment [5] the target is Fibroblast growth factor 10 (Homo sapiens) (UniProt O15520). Briefly: compounds binding fibroblast growth factor 10 – biochemical, small-molecule microarray, 635 nm fluorescence, primary screen (AID 1102). Particulars: FGF10 binding, fluorescence 635 nm, higher = more signal.
Experiment [6] concerns glycogen synthase kinase-3 (GSK3A per assay name; protocol says GSK3B). Briefly: compounds binding glycogen synthase kinase-3 – biochemical, small-molecule microarray, 635 nm fluorescence, GSK3A, primary screen (AID 1103). Also: the record names both GSK3A and GSK3B. Particulars: fluorescence 635 nm, higher = more signal.
Experiment [7] has as its target Epidermal growth factor receptor (Homo sapiens) (UniProt P00533). The experiment can be described thus: compounds binding epidermal growth factor receptor – biochemical, small-molecule microarray, 635 nm fluorescence, primary screen (AID 1104).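 Also: score merges 667 nm emission intensity with spot signal to noise over triplicate slides.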 Particulars: EGFR binding, higher = more signal.
The target of experiment [8] is Follistatin-related protein 3 (Homo sapiens) (UniProt O95633). Briefly: compounds binding follistatin-related protein 3 – biochemical, small-molecule microarray, 635 nm fluorescence, primary screen (AID 1105).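 Also: score merges emission near 667 nm and signal to noise per printed spot across three slides.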 Particulars: FSTL3 binding, higher = more signal.
The target of experiment [9] is Dickkopf-related protein 1 (Homo sapiens) (UniProt O94907). The experiment can be described thus: small molecules binding DKK1 protein – biochemical, small-molecule microarray, 635 nm fluorescence scan, primary screen (AID 1106).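 Also: score merges emission near 667 nm with signal to noise over three replicate slides.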 Conditions: higher = more signal.
Experiment [10] deals with Inhibin beta A chain (activin A). The experiment can be described thus: small molecules binding activin A – biochemical, small-molecule microarray, 635 nm fluorescence scan, primary screen (AID 1107).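 Also: mouse activin A protein probed at 4.33 µg/mL on printed slides; score merges bound-protein fluorescence near 667 nm with spot signal-to-noise.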 Conditions: INHBA, higher = more signal.

Calls of active or inactive are those of the source.

Chain of Epidermal growth factor receptor (Homo sapiens) (P00533 whole entry, looked up): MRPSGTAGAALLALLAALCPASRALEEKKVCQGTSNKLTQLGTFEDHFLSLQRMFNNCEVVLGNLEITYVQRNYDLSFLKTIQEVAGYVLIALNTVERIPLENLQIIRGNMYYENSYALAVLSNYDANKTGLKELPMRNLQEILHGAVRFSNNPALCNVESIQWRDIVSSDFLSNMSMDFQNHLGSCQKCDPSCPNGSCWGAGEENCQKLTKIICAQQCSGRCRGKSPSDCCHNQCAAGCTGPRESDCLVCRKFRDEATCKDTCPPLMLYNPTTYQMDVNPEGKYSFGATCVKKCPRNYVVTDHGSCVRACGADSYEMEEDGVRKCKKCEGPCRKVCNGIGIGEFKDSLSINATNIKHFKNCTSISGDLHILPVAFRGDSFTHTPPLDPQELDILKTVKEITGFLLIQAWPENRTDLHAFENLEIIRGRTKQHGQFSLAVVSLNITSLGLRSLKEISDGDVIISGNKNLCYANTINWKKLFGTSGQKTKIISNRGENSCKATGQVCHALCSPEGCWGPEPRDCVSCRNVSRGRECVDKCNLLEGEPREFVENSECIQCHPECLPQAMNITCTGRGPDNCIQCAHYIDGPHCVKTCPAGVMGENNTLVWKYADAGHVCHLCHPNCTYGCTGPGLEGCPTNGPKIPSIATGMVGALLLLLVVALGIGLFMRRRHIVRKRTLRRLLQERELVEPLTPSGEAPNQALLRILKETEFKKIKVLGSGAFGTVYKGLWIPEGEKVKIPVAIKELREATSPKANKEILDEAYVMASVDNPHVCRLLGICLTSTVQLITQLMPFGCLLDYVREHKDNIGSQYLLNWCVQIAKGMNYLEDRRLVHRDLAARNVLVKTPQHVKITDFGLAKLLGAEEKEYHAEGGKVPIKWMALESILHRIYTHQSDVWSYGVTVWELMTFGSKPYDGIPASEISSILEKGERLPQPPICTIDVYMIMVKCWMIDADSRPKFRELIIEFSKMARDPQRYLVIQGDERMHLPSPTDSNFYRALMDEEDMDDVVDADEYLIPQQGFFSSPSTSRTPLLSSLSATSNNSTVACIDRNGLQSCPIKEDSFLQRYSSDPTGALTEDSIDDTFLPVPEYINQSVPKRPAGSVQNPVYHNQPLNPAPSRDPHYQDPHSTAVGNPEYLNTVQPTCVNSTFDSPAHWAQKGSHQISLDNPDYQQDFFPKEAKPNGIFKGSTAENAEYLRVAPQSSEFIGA
Chain of Fibroblast growth factor 10 (Homo sapiens) (O15520 whole entry, looked up): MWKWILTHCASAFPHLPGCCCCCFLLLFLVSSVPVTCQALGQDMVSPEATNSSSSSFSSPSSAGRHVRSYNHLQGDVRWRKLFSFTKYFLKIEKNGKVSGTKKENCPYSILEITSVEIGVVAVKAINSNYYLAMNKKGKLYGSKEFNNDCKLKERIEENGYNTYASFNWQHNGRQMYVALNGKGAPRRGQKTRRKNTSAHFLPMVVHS
Chain of Dickkopf-related protein 1 (Homo sapiens) (O94907 whole entry, looked up): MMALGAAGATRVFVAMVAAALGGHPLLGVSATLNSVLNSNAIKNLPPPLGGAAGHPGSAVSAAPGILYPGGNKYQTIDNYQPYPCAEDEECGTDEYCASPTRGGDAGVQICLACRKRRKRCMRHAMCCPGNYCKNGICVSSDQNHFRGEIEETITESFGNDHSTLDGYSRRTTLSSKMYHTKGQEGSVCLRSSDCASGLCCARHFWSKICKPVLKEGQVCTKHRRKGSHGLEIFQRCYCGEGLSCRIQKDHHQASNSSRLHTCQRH
Chain of Follistatin-related protein 3 (Homo sapiens) (O95633 whole entry, looked up): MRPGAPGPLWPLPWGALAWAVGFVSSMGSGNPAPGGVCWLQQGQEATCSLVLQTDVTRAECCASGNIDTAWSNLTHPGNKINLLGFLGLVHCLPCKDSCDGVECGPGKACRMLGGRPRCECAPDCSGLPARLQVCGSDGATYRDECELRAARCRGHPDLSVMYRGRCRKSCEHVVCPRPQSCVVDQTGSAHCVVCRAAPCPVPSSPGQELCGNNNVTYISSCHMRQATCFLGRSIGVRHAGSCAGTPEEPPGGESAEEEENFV

Take `C=CCOC(=O)[C@H]1[C@@H]2C(=O)O[C@@H](c3ccccc3)[C@@H](c3ccccc3)N2[C@@H](c2ccc(OCCOC(=O)[C@@H]3C[C@@H]4C(=O)N[C@@H](Cc5ccccc5)C(=O)N4[C@@H]3c3ccc(O)cc3)cc2)[C@]12C(=O)Nc1ccccc12`: the composite z-score was 1.34 in experiment [1]; -0.271 in [2]; -0.25 in experiment [3]; 1.18 in experiment [5]; 1.29 in experiment [6]; 0.328 in experiment [7]. The composite z-score in [8] is 0.953; in experiment [9] it was 0.973; in experiment [10], -0.0812. Further, the z-score in experiment [4] was 0.878 (inactive).
On to `C=CCNC(=O)[C@H]1[C@@H]2C(=O)O[C@@H](c3ccccc3)[C@@H](c3ccccc3)N2[C@@H](c2ccccc2OCCO)[C@]12C(=O)N(C(=O)OCCOC)c1ccccc12`, for which the composite z-score in experiment [1] is 1.58; in [2] it was 0.125; in experiment [3], 0.0274; in [5], 1.08; in experiment [6], 1.28; in experiment [7], 0.341. The composite z-score in [8] is 0.616; in experiment [9] it was 0.239; in [10], -0.101. Further, in [4], the z-score was -1.24 (inactive).
Take `C=CC[C@@]1(C(=O)N(C)C)N=C(c2ccc(OCCCO)cc2)O[C@@H]1c1ccccc1`: the composite z-score in experiment [1] was 1.72; in [2] it was 0.595; in experiment [3] it was 0.959; in experiment [5] it was 1.4; in experiment [6], 1.01; in [7], -0.644. The composite z-score in experiment [8] was -0.583; in [9] it was -0.217; in experiment [10], 1.17. Moreover, the z-score in experiment [4] was -0.69 (inactive).
Take `CN(C)CCCCNC(=O)[C@H]1C[C@H]2C(=O)NCC(=O)N2[C@H]1c1cccc(OCCO)c1`: the composite z-score in experiment [1] was 0.828; in experiment [2], -0.173; in [3] it was 0.084; in [5] it was 1.02; in experiment [6], -0.54; in experiment [7] it was 0.138. The composite z-score was 0.186 in experiment [8], 0.168 in experiment [9] and -0.09 in experiment [10]. The z-score in [4] was -0.706 (inactive).
As for `CN1C=C(C(=O)OCCS(C)(=O)=O)C(C(=O)OCCS(C)(=O)=O)=CC(CCCO)=CC1c1ccc(CN2CCCC2)cc1` (stereo not given), the composite z-score came out at 0.867 in experiment [1]; 0.633 in experiment [2]; 0.539 in [3]; 1.27 in experiment [5]; 1.3 in [6]; 0.566 in experiment [7]. Moreover, the composite z-score in experiment [8] amounted to 1.32; in experiment [9] it was 0.602; in [10], 0.969. The z-score in experiment [4] was -0.0863 (inactive).
As for `CCc1cccc(NC(=O)O[C@H]2[C@H](OC(=O)Nc3ccc4c(c3)OCO4)[C@H](OC(=O)Nc3ccc4c(c3)OCO4)[C@@H](OC)O[C@@H]2CO)c1`, the composite z-score in experiment [1] was 1.44; in experiment [2], -0.154; in experiment [3] it was 0.226; in experiment [5] it was 0.699; in experiment [6] it was 1.32; in [7], -0.438. Further, the values for the composite z-score in experiment [8], in experiment [9] and in [10] were 0.791, 0.129 and 0.627, respectively. Besides, the z-score in [4] was -1.34 (inactive).
With `O=C1C2C=CC(C(O)c3cccs3)N(Nc3ccccc3)C2C(=O)N1c1ccccc1` (stereo not given), the composite z-score in experiment [1] is 0.695; in experiment [2], 0.742; in experiment [3], 0.467; in [5], 0.0597; in experiment [6] it was -0.828; in experiment [7] it was 0.0148. Further, the composite z-score in [8] was -0.03; in experiment [9] it was 0.034; in experiment [10], 1.42. The z-score in experiment [4] is -0.145 (inactive).
In the case of `C=CCC(OC(C)=O)[C@@H]1[C@@H](N(Cc2ccc(-c3ccccc3)cc2)C(=O)c2cccc3ccccc23)c2cc(OCCCO)ccc2N1C(=O)c1ccc2ccccc2c1` (stereo not given in full), the composite z-score is -0.859 in experiment [1]; 1.11 in experiment [2]; -0.0972 in [3]; 0.256 in experiment [5]; 0.201 in [6]; -0.0576 in experiment [7]. The composite z-score in experiment [8] is 0.5; in [9], -0.19; in [10] it was 1.08. In addition, the z-score in experiment [4] is -0.686 (inactive).
In the case of `COc1ccc(CCNC(=O)[C@@]2(C)c3ccccc3C(=O)N(Cc3cc(C(F)(F)F)cc(C(F)(F)F)c3)[C@H]2c2ccc(CO)cc2)cc1`, the composite z-score in experiment [1] stood at 0.569; in experiment [2], 1.64; in experiment [3], 1.02; in experiment [5] it was 0.329; in experiment [6] it was 0.651; in [7], 0.875. Also, the composite z-score is 0.371 in experiment [8], 0.338 in experiment [9] and -0.307 in experiment [10]. For the same compound, the z-score in [4] is -0.926 (inactive).
For the compound `C=CC[C@]1(C(=O)NCc2ccccc2)COC(c2ccc(OCCCO)cc2)=N1`, the composite z-score was 1.49 in [1]; 1.43 in [2]; 1.6 in [3]; -0.215 in experiment [5]; -0.9 in experiment [6]; -1.47 in experiment [7]. In addition, the composite z-score in experiment [8] is 0.101; in [9], -0.301; in experiment [10] it was 0.792. The z-score in experiment [4] is 0.589 (inactive).
With `COCCOC(=O)N1C(=O)[C@@]2(c3cc(C#CC4=CCCCC4)ccc31)[C@H](C(=O)N1CCN(c3ncccn3)CC1)[C@H]1C(=O)O[C@H](c3ccccc3)[C@H](c3ccccc3)N1[C@@H]2c1ccccc1OCCO`, the composite z-score in experiment [1] is 0.419; in [2], -0.082; in experiment [3], -0.296; in experiment [5], 1.3; in experiment [6], 1.28; in experiment [7] it was 0.396. Also, the composite z-score in experiment [8] is 1.19; in experiment [9], 0.402; in [10], 0.451. The z-score in [4] is -0.544 (inactive).
On to `[N-]=[N+]=NCc1ccccc1C[C@]1(C(=O)N2CCCCC2)N=C(c2ccc(OCCCO)cc2)O[C@H]1c1ccccc1`, for which the composite z-score was 0.92 in experiment [1]; 0.484 in [2]; 0.769 in experiment [3]; 0.567 in experiment [5]; 0.568 in experiment [6]; -0.761 in experiment [7]. Besides, the composite z-score in experiment [8] was -0.278; in experiment [9] it was -0.64; in [10], 0.55. In [4], the z-score was -0.44 (inactive).
In the case of `C=C(CCCC)C(=O)CC[C@H](OC(C)=O)c1ccccc1OCCO`, the composite z-score in experiment [1] was 1.51; in experiment [2], -0.179; in experiment [3], -0.123; in experiment [5], 0.633; in experiment [6] it was -0.783; in experiment [7], 0.333. The composite z-score in [8] was 0.467; in [9], 0.513; in [10] it was 0.491. The z-score in experiment [4] was 1.77 (inactive).
With `CCOC(=O)C1=C[C@@H](C(C)(C)C)N(S(=O)(=O)c2ccc(C)cc2)[C@H]1c1ccccc1Cl`, the composite z-score in experiment [1] was 0.993; in experiment [2], 1.18; in experiment [3], 1.11; in experiment [5], 0.915; in [6] it was 1.29; in experiment [7], 0.292. The composite z-score in experiment [8] was determined as 1.18; in [9], 0.0627; in experiment [10], 0.0829. Also, the z-score in experiment [4] was -0.232 (inactive).

The record behind these values is PubChem BioAssay.
